BH1578 lux ind – inducers of Vibrio cholerae quorum light production without autoinducers, primary screen, BH1578 luxS cqsA deficient, single point; V. cholerae BH1578 lux reporter, luminescence, 6 h; activation, % at 18.7 µM; 350,000 tested, 0.16% active; AID 588436, 2011; in the data active = activation mostly above about 9.7%, no sharp cut-off
Mtb BioA inh – M. tuberculosis BioA enzyme inhibitors, primary screen, biochemical, plate reader, single point, HTS. 7,8-diaminopelargonic acid synthase BioA (Mycobacterium tuberculosis). purified M. tuberculosis BioA enzyme. inhibition, % at 9.99 µM. 360,000 tested, 0.096% active. AID 602481, 2012; in the data active = inhibition above about 40%
GDH-TPI inh – GDH-TPI coupling enzyme inhibitors, primary screen, artefact control for M. tuberculosis FBA inhibitor project, biochemical, absorbance, full deck; GDH-TPI coupled enzyme counterscreen, NADH absorbance; inhibition, % at 4.8 µM; 360,000 tested, 1.2% active; AID 588335, 2011; in the data active = inhibition above about 30%
Mtb FBA inh – Mtb FBA enzyme inhibitors, primary screen, biochemical, fluorescence, strain H37Rv | Fructose-bisphosphate aldolase (Mycobacterium tuberculosis (strain ATCC 25618 / H37Rv)), … | purified M. tuberculosis FBA, fluorescence read-out | inhibition, % at 1 µM | 360,000 tested, 2.3% active; in the data active = inhibition above about 27%
Target sequence (P9WQA3 whole entry, looked up): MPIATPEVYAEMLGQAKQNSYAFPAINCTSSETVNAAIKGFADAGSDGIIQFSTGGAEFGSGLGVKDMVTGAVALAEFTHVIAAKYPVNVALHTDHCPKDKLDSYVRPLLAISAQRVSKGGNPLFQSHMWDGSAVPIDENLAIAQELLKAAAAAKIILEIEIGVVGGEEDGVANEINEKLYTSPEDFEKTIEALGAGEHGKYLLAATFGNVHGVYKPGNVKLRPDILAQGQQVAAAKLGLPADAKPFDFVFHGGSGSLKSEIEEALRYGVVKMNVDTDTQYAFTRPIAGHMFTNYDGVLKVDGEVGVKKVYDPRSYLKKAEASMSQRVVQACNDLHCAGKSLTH
Large screens that a line does not name were inactive; ! = not active in a repeat. Most compounds without a hit are left out; they make up all but 3% or so of the library.

COc1ccccc1NC(=O)Cn1c2ccc(F)cc2c2nc3n(c(=O)c21)CCS3	none
COC(=O)c1cnn2c1C(=O)N(Cc1cccs1)CC2	none
COc1cccc(-c2c(NC(=O)c3ccco3)oc3ccc(Cl)cc3c2=O)c1	GDH-TPI inh 36
Cc1ccccc1N=CC1=C(O)c2ccccc2C1=O	GDH-TPI inh 46.3 (no result: Mtb BioA inh)
CCOc1ccc(-n2nc3cc(C)c(N)cc3n2)cc1	Mtb FBA inh 164
C[C@H]1CN([C@@H](C)CO)C(=O)c2cc(C#CCN(C)C)cnc2O[C@@H]1CN(C)C(=O)NC1CCCCC1	none (no result: BH1578 lux ind, GDH-TPI inh, Mtb FBA inh)
COc1ccc2c(c1)c1ncn(CC3CCCO3)c(=O)c1n2C (configuration not stated)	Mtb FBA inh active (no result: Mtb BioA inh)
CN(C)c1ccc(/C=N/N2CCN(c3ccccn3)CC2)cc1	GDH-TPI inh 39.3
COc1cc2cc(C(=O)N3CCN(Cc4ccc5c(c4)OCO5)CC3)c(=O)oc2cc1OC	Mtb FBA inh active (no result: Mtb BioA inh)
CCN=c1scc(C)n1/N=C/c1cc(Br)c(O)c(OC)c1	GDH-TPI inh 32 (no result: Mtb BioA inh)
O=C(NC1CCCC1)[C@H]1[C@H](CO)[C@H]2Cn3c(ccc(-c4ccncc4)c3=O)[C@H]2N1CC1CC1	none (no result: BH1578 lux ind, GDH-TPI inh, Mtb FBA inh)
O=C1CS/C(=N/N=C/c2cccs2)N1Cc1ccc(F)cc1	GDH-TPI inh 36.5
N#Cc1c(N)nc2c(c1-c1ccc(F)cc1)CCC2	Mtb FBA inh 64
CS(=O)(=O)Nc1ccc2c(c1)[C@H]1C[C@@H](CC(=O)N3CCOCC3)O[C@H](CO)[C@H]1O2	none (no result: BH1578 lux ind, GDH-TPI inh, Mtb FBA inh)
Cc1cccn2c(=O)c(/C=C(\C#N)C(=O)NC3CCS(=O)(=O)C3)c(N3CCC(C)CC3)nc12 (configuration not stated)	Mtb FBA inh 197
C[C@H](CO)N1C[C@H](C)[C@@H](CN(C)C(=O)c2ccc(F)cc2)Oc2cc(C3=CCCC3)ccc2S1(=O)=O	none (no result: BH1578 lux ind, GDH-TPI inh, Mtb FBA inh)
CC(=O)N(C)C[C@@H]1Oc2ncc(-c3ccccc3C)cc2C(=O)N([C@H](C)CO)C[C@@H]1C	none (no result: BH1578 lux ind, GDH-TPI inh, Mtb FBA inh)
O=C(O)c1ccc2c(c1)C(=O)N(c1ccc([N+](=O)[O-])cn1)C2=O	GDH-TPI inh 36
Cc1cccc(-c2nc(C#N)c(N3CCCCCC3)o2)c1	Mtb FBA inh 139
CCOC(=O)CNc1c(-c2ccc(F)cc2)nc2cnccn12	Mtb FBA inh 87
C[C@H](CO)N1C[C@H](C)[C@H](CN(C)C(=O)Nc2ccc(C(F)(F)F)cc2)OCCCC[C@H](C)Oc2ccc(NC(=O)CCC(F)(F)F)cc2C1=O	none (no result: BH1578 lux ind, GDH-TPI inh, Mtb FBA inh)
Cc1cccc(C2=NN(c3ccccc3)[C@@H](C(=O)N3CCOC3=O)[C@@H]2c2ccc([N+](=O)[O-])cc2)c1	none
C[C@H](CO)N1C[C@H](C)[C@H](CN(C)S(C)(=O)=O)OCCCC[C@H](C)Oc2ccc(NC(=O)CCC(F)(F)F)cc2C1=O	none (no result: BH1578 lux ind, GDH-TPI inh, Mtb FBA inh)
COc1ccc(-c2cn3cccnc3n2)cc1F	Mtb FBA inh active (no result: Mtb BioA inh)
Cc1c(OCC(=O)NCc2cccnc2)ccc2c3c(c(=O)oc12)CCC3	none
Nc1ccccc1-c1nc2ccccc2[nH]1	Mtb FBA inh active
COc1ccc(-c2cn(CC[C@H]3CC[C@@H](NC(=O)Cc4ccccn4)[C@@H](CO)O3)nn2)cc1	none (no result: BH1578 lux ind, GDH-TPI inh, Mtb FBA inh)
O=C(NCC1CCCO1)c1coc2nc3ccccc3nc12 (configuration not stated)	BH1578 lux ind active, Mtb FBA inh 126.2
Cc1c(OCC(=O)N2CCC(C(=O)NCCCC(=O)O)CC2)ccc2c1oc(=O)c1ccccc12	Mtb FBA inh 133
CCCc1cc(C(=O)Cc2ccc(F)cc2)c(O)cc1O	GDH-TPI inh 32
c1ccc2c(c1)nc(Nc1ccc(N3CCCCC3)cc1)c1nncn12	GDH-TPI inh 44 (no result: Mtb BioA inh)
C[C@H](CO)N1C[C@H](C)[C@@H](CN(C)S(=O)(=O)c2cn(C)cn2)Oc2ccc(NC(=O)CCC(F)(F)F)cc2C1=O	none (no result: BH1578 lux ind, GDH-TPI inh, Mtb FBA inh)
C[C@@H]1CCCCO[C@H](CN(C)C(=O)Nc2ccc(F)cc2)[C@@H](C)CN([C@@H](C)CO)C(=O)c2cc(NC(=O)C3CCCCC3)ccc2O1	none (no result: BH1578 lux ind, GDH-TPI inh, Mtb FBA inh)
COc1ccc(C#Cc2ccc3c(c2)O[C@H](CN(C)C(=O)c2ccccn2)[C@@H](C)CN([C@@H](C)CO)S3(=O)=O)cc1	none (no result: BH1578 lux ind, GDH-TPI inh, Mtb FBA inh)
COc1ccccc1CCc1nnc(CCC(=O)N(C)Cc2cccc3ncccc23)o1	Mtb FBA inh 158.8 (no result: Mtb BioA inh)
CCCCn1nc2cc(C(=O)NCc3ccccc3OC)ccc2c1OCC	none
COc1ccc2[nH]c3c(NCCCN4CCCC4=O)ncnc3c2c1	Mtb FBA inh 152
COc1ccc(CN(C)C[C@@H]2OCCCC[C@@H](C)Oc3ccc(NC(=O)c4ccccc4)cc3C(=O)N([C@@H](C)CO)C[C@@H]2C)cc1	none (no result: BH1578 lux ind, GDH-TPI inh, Mtb FBA inh)
C[C@@H]1CN([C@@H](C)CO)C(=O)c2cccc(NC(=O)c3cnccn3)c2O[C@@H]1CN(C)S(C)(=O)=O	none (no result: BH1578 lux ind, GDH-TPI inh, Mtb FBA inh)
CC1(C)Cc2nc(NCCN3CCOCC3)c(C#N)cc2CO1	none
Cc1ccc(/C=C(\C#N)C(=O)NC(C)C)o1	GDH-TPI inh 65
O=C(N/N=C/c1ccncc1)c1ccccn1	none
COC(=O)c1sccc1-c1ccc(/C=N/OC(=O)c2ccccc2)o1	GDH-TPI inh 30.8
CC(C)c1cn(CC[C@H]2CC[C@@H](NC(=O)c3cccc(F)c3)[C@H](CO)O2)nn1	none (no result: BH1578 lux ind, GDH-TPI inh, Mtb FBA inh)
O=C(Nc1ccc(C(=O)O)cc1)/C(=C\C=C\c1ccccc1)NC(=O)c1ccccc1Cl	GDH-TPI inh 55.6
O=C(O)c1ccccc1-c1nc(-c2ccccc2)c(-c2ccccc2)[nH]1	none (no result: Mtb BioA inh)
Cc1noc(C)c1S(=O)(=O)N(C)C[C@@H]1OCCCC[C@H](C)Oc2ccc(NS(=O)(=O)c3ccccc3)cc2C(=O)N([C@@H](C)CO)C[C@H]1C	none (no result: BH1578 lux ind, GDH-TPI inh, Mtb FBA inh)
N/C(=N\N=C\c1ccc2c(c1)OCO2)c1nonc1N	GDH-TPI inh 32 (no result: Mtb BioA inh)
Cc1nc(N(C)C)c2sc(=S)n(C)c2n1	GDH-TPI inh 31
CCN(CC)c1ccc(/C=N/NC(=O)c2ccc3nc[nH]c3c2)c(O)c1	none
COc1cc(-c2nc3ccccn3c2N)ccc1O	none
C[C@H](CO)N1C[C@H](C)[C@@H](CN(C)S(C)(=O)=O)OCCCC[C@H](C)Oc2ccc(NC(=O)Nc3ccccc3)cc2C1=O	none (no result: BH1578 lux ind, GDH-TPI inh, Mtb FBA inh)
CCOc1ccc(-n2nnnc2SCC(=O)Nc2ccc(NC(C)=O)cc2)cc1	none
Cc1ccc2nc3c(cc(C(=O)NCCCn4ccnc4)n3C)c(=O)n2c1	Mtb FBA inh active
O=C(Nc1ccc(F)cc1)C(=O)c1c(O)[nH]c2ccc([N+](=O)[O-])cc12	GDH-TPI inh 37.7
COC(=O)/C(=C\C=C\c1ccccc1)NC(=O)c1ccccc1	none (no result: Mtb BioA inh)
CS(=O)(=O)c1ccc2nc(NC(=O)c3cccc([N+](=O)[O-])c3)sc2c1	GDH-TPI inh 39.3
CCOC(=O)N/N=C\C=C\c1ccc2c(c1)OCO2	GDH-TPI inh 37
Cc1c(NC(=S)N/N=C/c2ccc([N+](=O)[O-])cc2O)c(=O)n(-c2ccccc2)n1C	GDH-TPI inh 48 (no result: Mtb BioA inh)
N=c1c(C(=O)NCc2ccc(F)cc2)cc2c(=O)n3ccccc3nc2n1CCCN1CCOCC1	Mtb FBA inh 112.6
Cc1cc(OCC(=O)NCc2ccncc2)c2c(C)c(C)c(=O)oc2c1	none
CC(C)(C)OC(=O)COc1cc(OCC(=O)OC(C)(C)C)c2c(=O)cc(-c3ccccc3)oc2c1	Mtb FBA inh 27.8
CCc1cc(=O)oc2c(C)c(OCC(=O)NCc3ccccn3)ccc12	none
O=C([C@H]1[C@H](CO)[C@H]2Cn3c(ccc(-c4cccc(F)c4)c3=O)[C@H]2N1Cc1cocn1)N1CCCCC1	none (no result: BH1578 lux ind, GDH-TPI inh, Mtb FBA inh)

Compound activity from PubChem BioAssay.
